Measured values published in PubChem BioAssay AID2241 (Broad Institute, 2010).
Hit rate of the full screen: of about 21,000 compounds, about 110 (0.52%) were called active.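 How the source made its calls: active means most replicate scores above 10, or exactly half above 10 with mean activity above 10; inconclusive means mean activity below 10 while half the replicates exceed 10; inactive means most replicate scores below 10.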 Only a selection was taken, and actives are over-represented in it overall.

Test: inducers of caspase activity in MEF A1-2A-BIM cells, primary screen, A1 inhibitor project, cell-based, CaspaseGlo luminescence (AID 2241);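 further: effector caspase 3 and 7 activity cleaving a DEVD luciferin substrate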
Details: caspase-Glo luminescence, 3 h, hits give high values, percent of clofoctol signal, DMSO as zero, concentration not given here

Caspase activation, inactive:
C[C@H]1CN([C@@H](C)CO)C(=O)c2cc(NS(C)(=O)=O)ccc2O[C@@H]1CN(C)S(=O)(=O)c1ccc(Cl)cc1 -0.347%, Cc1noc(C)c1NC(=O)N(C)C[C@H]1Oc2ccc(NS(=O)(=O)c3ccc(F)cc3)cc2C(=O)N([C@@H](C)CO)C[C@H]1C 0.124%, C[C@@H]1CN([C@@H](C)CO)C(=O)c2cc(NS(=O)(=O)c3ccccc3)ccc2O[C@H]1CN(C)CC1CCCCC1 -0.065%, CC1(C)Cc2c(sc3ncn4nc(COc5ccc(Cl)cc5)nc4c23)C(C)(C)N1 0.338%, O=c1c2ccccc2nc(SCc2ccc(F)cc2)n1-c1ccccc1 -0.926%, O=C(Nc1ccc(S(=O)(=O)Nc2nccs2)cc1)N1c2ccccc2Sc2ccccc21 0.0197%, C[C@@H]1CN([C@H](C)CO)C(=O)c2cc(NC(=O)NC3CCCCC3)ccc2O[C@H]1CN(C)S(C)(=O)=O 0.129%, C[C@@H]1CN([C@H](C)CO)C(=O)c2cc(NC(=O)Nc3ccccc3)ccc2O[C@H]1CN(C)S(=O)(=O)c1ccc(F)cc1 -0.342%, CC(=O)Oc1ccc2occ(C(=O)c3cc4ccccc4o3)c2c1 -5.48%, O=C(c1ccccc1)C(CC(=O)N1CCOCC1)c1ccccc1 (stereo not drawn) 0.00844%, Cc1ccc(-c2nc(Nc3ccccc3F)sc2C)cc1 -0.917%, CC(=O)Nc1ccc(S(=O)(=O)CCO)cc1 2.64%, C[C@@H]1CN([C@H](C)CO)C(=O)c2cc(NC(=O)c3ccncc3)ccc2O[C@H]1CN(C)Cc1ccc(Oc2ccccc2)cc1 -0.569%, O=c1c2c3c(sc2[nH]c(=S)n1Cc1ccccc1)CCCCC3 -0.256%, Cc1noc(C)c1S(=O)(=O)Nc1ccc2c(c1)C(=O)N([C@@H](C)CO)C[C@H](C)[C@H](CN(C)C(=O)Nc1ccc(C(F)(F)F)cc1)O2 -0.257%, C[C@H]1CN([C@@H](C)CO)C(=O)c2cc(NC(=O)C3CC3)ccc2O[C@@H]1CN(C)Cc1ccc(Oc2ccccc2)cc1 0.539%, COc1cc(C2c3c(cc(OC)c(O)c3OC)CC(CO[C@@H]3O[C@H](CO)[C@@H](O)[C@H](O)[C@H]3O)C2CO)cc(OC)c1O (stereo partly drawn) -0.412%, O=C(Sc1ccc(Oc2ccc(SC(=O)c3ccco3)cc2)cc1)c1ccco1 1.99%, COc1cc(OC)cc(C(=O)N2CCN=C2c2ccccc2)c1 0.196%, C=CCn1c(SC)nnc1-c1ccc(OC)c(OC)c1 0.905%, Cc1ccc(-n2c(C)cc(C=C3C(=O)c4ccccc4C3=O)c2C)cc1 -6.47%, C[C@@H]1CN([C@H](C)CO)C(=O)c2cc(NS(=O)(=O)c3ccc(F)cc3)ccc2O[C@H]1CN(C)Cc1ccncc1 0.648%, O=C(NCc1ccccc1Cl)C1=CSCCO1 -0.087%
